ChEMBL document CHEMBL3433997, “St. Jude Leishmania screening dataset” (2016)

Tests used:
Format in all cases: functional
[1] = molecular target: Solute carrier family 2, facilitated glucose transporter member 1 (Homo sapiens) (UniProt P11166); test: ST_JUDE_LEISH: Cytotoxicity at 2uM final concentration against transgenic Leishmania Mexicana promastigotes LmGLUT1 that are glucose transport deficient and complemented with the human glucose transporter GLUT1. Activity is measured by DNA content using SYBR green in vitro
[2] = molecular target: Hexose transporter 1 (Plasmodium falciparum) (UniProt O97467); test: ST_JUDE_LEISH: Cytotoxicity at 2uM final concentration against transgenic Leishmania Mexicana promastigotes LmPfHT that are glucose transport deficient and complemented with the Plasmodium falciparum hexose transporter. Activity is measured by DNA content using SYBR green in vitro
[3] = molecular target: Glucose transporter (Leishmania mexicana) (UniProt O61059); test: ST_JUDE_LEISH: Cytotoxicity at 2uM final concentration against transgenic Leishmania Mexicana promastigotes LmGT2 that are glucose transport deficient and complemented with the L. Mexicana glucose transporter 2. Activity is measured by DNA content using SYBR green in vitro

Solute carrier family 2, facilitated glucose transporter member 1 (Homo sapiens), sequence (P11166 whole entry): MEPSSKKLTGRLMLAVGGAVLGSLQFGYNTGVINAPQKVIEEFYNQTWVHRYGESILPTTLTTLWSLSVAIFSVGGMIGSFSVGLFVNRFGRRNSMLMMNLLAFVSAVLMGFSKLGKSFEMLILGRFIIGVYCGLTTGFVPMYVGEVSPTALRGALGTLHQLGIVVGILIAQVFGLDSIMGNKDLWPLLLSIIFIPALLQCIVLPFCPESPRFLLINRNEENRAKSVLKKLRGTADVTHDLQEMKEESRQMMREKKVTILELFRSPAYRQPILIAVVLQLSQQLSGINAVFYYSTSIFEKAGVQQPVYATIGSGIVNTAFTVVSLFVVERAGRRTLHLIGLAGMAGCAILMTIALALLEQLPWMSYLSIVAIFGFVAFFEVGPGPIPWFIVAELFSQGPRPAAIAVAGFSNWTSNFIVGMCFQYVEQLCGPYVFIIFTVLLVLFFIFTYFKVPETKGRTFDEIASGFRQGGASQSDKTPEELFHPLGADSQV

Row | SMILES | inhibition [1] [%] | inhibition [2] [%] | inhibition [3] [%]
1 | O=C1CCCN1CCCNCc1ccc(-c2ccc(-c3nc4cc(C(F)(F)F)ccc4[nH]3)s2)cc1 | 4.04 | 1.98 | 3.27
2 | O=C(/C=C/c1ccc(Cl)c(Cl)c1)NCCCCCCN1CCCN(C(=O)Nc2ccc(C(F)(F)F)cc2)CC1 | 2.54 | 2.95 | 2.88
3 | Cc1cccc(-c2nc(Nc3ccncc3)c3ccc([N+](=O)[O-])cc3n2)n1 | 5.77 | 7.55 | 3.86
4 | CC(C)CNCc1cccc(-c2cccc(CN(CCCN3CCN(C)CC3)C(=O)Nc3ccccc3)c2)c1 | 0.02 | -1.73 | 0.33
5 | COc1ccc(CNC2CCN(C)CC2)cc1-c1ccc(S(=O)(=O)NC2CCC2)cc1 | 2.91 | 2.71 | 2.91
6 | O=C(CCc1c[nH]cn1)Nc1cccc(-c2ccc(-c3nc4cc(F)ccc4[nH]3)s2)c1 | 10.2 | 7.95 | 9.84
7 | C=CCn1c(Sc2ccc(C#N)c([N+](=O)[O-])c2)nnc1-c1ccc(Cl)cc1 | 5.68 | 5.18 | 2.18
8 | Cc1c(-c2cccc(C(C)(C)NC3CCN(Cc4ccccc4)CC3)c2)cnc(N)c1C | 2.58 | 0.02 | 2.38
9 | Cc1ccc(C)c(NC(=O)CC2C(=O)N(c3ccccc3)C(=S)N2Cc2ccco2)c1 (stereo unspecified) | 4.9 | 5.73 | 5.93
10 | c1cc2[nH]c(CCCc3nc4cc(C5=N[C@H]6CCCC[C@H]6N5)ccc4[nH]3)nc2cc1C1=N[C@@H]2CCCC[C@@H]2N1 | 0.97 | 1.75 | 0.34
11 | CCCCCCC(C)c1cc(OCCN(CC)CC)c2c(c1)OC(C)(C)C=C2c1ccncc1 (stereo unspecified) | -0.93 | 0.33 | -1.02
12 | CN(C)CCCNCc1ccc(-c2ccc(CNCCc3ccccc3)cc2)cc1 | -0.43 | 0.15 | -0.49
13 | CC(C)CC(=O)Nc1cc(=O)[nH]c2nc(-c3ccccc3)nn12 | 3.45 | 3.9 | 4.09
14 | COc1ccc2ccccc2c1C=NN=c1cc(C)[nH]c2cc(C(F)(F)F)ccc12 | 10.2 | 8.24 | 6.68
15 | CCCCN1CCN(CC(O)CNC(=O)Nc2ccc(Cl)cc2)CC1 (stereo unspecified) | 2.88 | 3.59 | 1.81
16 | CC(=O)Nc1ccc(S(=O)(=O)Nc2ccc(Nc3nc(C)cc(N(C)C)n3)cc2)cc1 | -1.06 | 0.57 | 2.61

Row | SMILES | inhibition [1] [%] | inhibition [2] [%] | inhibition [3] [%]
17 | O=C(NC1CCCCC1)N(Cc1cccc(-c2ccc(CNC3CCCC3)cc2)c1)C1CCN(Cc2ccccc2)CC1 | 16 | 14.6 | 9.9
18 | COc1ccc(CNC2Cc3ccccc3C2)cc1-c1ccc(S(=O)(=O)NCc2cccnc2)s1 | 1.92 | 2.48 | 0.3
19 | O=C(N[C@@H](CC1CCCCC1)C(=O)NC1CC1)c1ccc(O)c(-c2cccc(C(F)(F)F)c2)c1 | 3.48 | 2.6 | 3.88
20 | CC(C)(C)c1ccc(/C=C/C(=O)NCCCCCN2CCC(c3c[nH]c4ccccc34)CC2)cc1 | 4.78 | 4.13 | -1.25
21 | c1ccc2c3c(ccc2c1)Sc1c(ccc2ccccc12)N3 | 6.27 | 5.61 | 5.33
22 | COc1ccc2nc(-c3ccc(C(=O)NCCCN4CCN(c5cc(Cl)ccc5OC)CC4)cc3OC)[nH]c2c1 | 2.79 | 1.93 | 3.01
23 | CCOC(=O)c1cc(C(=O)NCCCCN2CCC(c3ccc(CC)cc3OCC)CC2)ccc1-c1ccc(C(F)(F)F)cc1 | 10.1 | 8.59 | 3.34
24 | CCOc1cc(C(=O)NC2CC(C)(C)NC(C)(C)C2)ccc1-c1cc2cc(Cl)c(Cl)cc2[nH]1 | -1.95 | -1.26 | -0.02
25 | Cc1ccc(C(=O)Nc2ccc(C)c(OC3CCN(CCC(C)C)C3)c2)cc1 (stereo unspecified) | 8.1 | 8.98 | 5.85
26 | FC(F)(F)c1ccc2[nH]c(-c3ccc(-c4cccc(CN5CCN(c6ccncc6)CC5)c4)cc3)nc2c1 | 64.9 | 53.5 | 9.81
27 | Cc1ccc(Cl)cc1N1CCN(CCCNC(=O)C2CCN(c3nc4ccccc4[nH]3)CC2)CC1 | 4.49 | 5.2 | 5.6
28 | CC1(C(=O)Nc2ccc([N+](=O)[O-])cc2O)CC2c3ccccc3C1c1ccccc12 (stereo unspecified) | 2.18 | 3.79 | 0.74
29 | [O-][s+]1c(Cl)c(-c2ccc(Cl)cc2)c2ccc(Cl)cc21 (stereo unspecified) | 6.36 | 8.82 | 3.59
30 | COc1ccc2nc3cc(Cl)ccc3c(NCc3ccccc3)c2c1 | 2.39 | 2.92 | -0.49
31 | O=C(NCCCCN1CCC(c2ccc3c(c2OCCO)CCCC3)CC1)c1ccc(-c2ccc(C(F)(F)F)cc2)cc1 | -0.75 | 0.12 | 5.23
32 | COc1ccc(C2SCC(=O)N2CCc2ccc(OC)c(OC)c2)cc1 (stereo unspecified) | 2.35 | 1.37 | 2.36
